20 compounds from PubChem BioAssay AID1347383 (Zoeller Lab, School of Medicine, Boston University, 2020) can be followed below.

Activity calls are given as the source filed them.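 How the source made its calls: active means cell survival after UV exposure 2 SD above solvent-only control wells at 10 µM, confirmed on one or two repeats; inactive means the rest.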

This experiment is described as follows: protection of CHO cells from pyrene-fatty acid UV killing, primary screen, phospholipid biosynthesis inhibitor project, ZR-82 cells, Analyticon library, screen 2 (AID 1347383).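 Further: survival reflects blocked phospholipid synthesis cutting uptake of the phototoxic fatty acid; compound and fatty acid exposure 3 h then viability read next day.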 The conditions noted are these: ZR-82 CHO cells, CellTiter Blue, at 10 µM, peroxisome-deficient CHO-K1 variant, with DGAT-1, DGAT-2 and ACAT inhibitors. On the technique in general: Resazurin is reduced to fluorescent resorufin, in cell work by metabolically active cells.
As to `NC(=O)c1c[nH]c(Cc2ccccc2)cc1=O`, the outcome was inactive.

Consider `O=c1ccc2nccc3c4ccccc4n1c23`, for which the outcome was inactive. As for `CCCCCCCC(O)/C=C\C(O)CCC(O)CCCC(=O)O` (stereo not given), the result was inactive. `CCCCCCc1cc(O)c(C)c(OC(C)=O)c1O`: the call was inactive. In the case of `Oc1ccc([C@@H]2Oc3cc(O)cc(O)c3C[C@@H]2O)cc1` it was “inactive”; in that of `CCCCCCOC1OC(COC2OCC(O)C(O)C2O)C(O)C(O)C1O` (stereo not given), “inactive”; in that of `CC1=C2C[C@]3(C)C(=O)C[C@@H](C(C)C)[C@H]3C/C=C(/C)[C@@H]2CC1=O`, “inactive”. Take `CCCCCCCCC(=O)/C=C/C=C/C(=O)CCCC(=O)O`: the compound was classed as inactive.

As to `C[C@]12CC[C@@H]3c4ccc(O)cc4CC[C@H]3[C@@H]1CCC2=O`, the compound was classed as inactive.

`O=c1c(-c2ccc(O)cc2O)coc2cc(O)cc(O)c12`: the outcome was inactive.

Regarding `COc1c2ccoc2c(OC)c2oc(=O)ccc12`, the compound was classed as inactive.

In the case of `COc1cc(C[C@H]2C(=O)OC[C@@H]2Cc2ccc(OC)c(OC)c2)ccc1O`, the result was inactive. In the case of `C=C[C@@]1(C)CCC2=C(C1)C(=O)CC1[C@](C)(C(=O)O)CCC[C@]21C` (stereo not given in full), the call was inactive. With `CC(=O)Oc1ccc2c(C)cc(=O)oc2c1`, the compound was called inactive.

For the compound `COc1cc2c(c(OC)c1OC)-c1ccc(OC)c(=O)cc1[C@@H](NC(C)=O)CC2`, the compound was classed as inactive. Take `C/C(=C\C(=O)C(C)C1CCC2C3=C(CCC21C)C1(C)CCC(O)C(C)(C)C1(O)CC3)C(C)(C)O` (stereo not given): the compound was classed as inactive. In the case of `Nc1ccccc1CCCCCCCCC(=O)O`, the result was inactive. In the case of `CC(C)=CCOc1ccc(/C=C/C(=O)c2ccc(O)cc2O)cc1`, the outcome was inactive. For the compound `C/C=C/c1cc(O)c(C(=O)C(=O)CC)c(=O)o1`, the compound was classed as inactive. Regarding `C=C1C[C@]23C[C@H]1CC[C@H]2[C@]1(C)CCC[C@@]2(COC(C)=O)C(=O)O[C@H]([C@H]21)[C@@H]3OC(C)=O`, the result was active.
